# Experimental data from PubChem BioAssay (NCATS).
# Records with an inconclusive call do not appear. Activity calls are given as the source filed them. Unless noted, the call rests on the fitted dose curve; in most records, active means well fitted curve in the direction sought with a large enough effect; inconclusive means small, poorly fitted or top-dose-only effect, or another doubt; inactive means no such curve, though single readings can be large; an effect the other way counts as inactive or inconclusive.
# Legend:
# [1] = target: Lysosomal acid glucosylceramidase (Homo sapiens) (UniProt P04062); test: Glucocerebrosidase-p2 (AID 348; in the data active means potency below about 10 µM; further: potency means the concentration at half of the fitted maximal effect); details: purified GBA, blue fluorogenic substrate, 40 min
# Outline: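 Normal human glucocerebrosidase (0.2 nM) with blue fluorogenic substrate (80 uM final) in citrate/phosphate pH 5.9 with 10mM sodium taurocholate, 0.01% tween-20; 40 min RT, NaOH/glycine stop; fluorescence Ex 365/Em 440; AC50 from a titration from 0.6 nM upwards.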
# [2] = AP1 Signaling Pathway (AID 357; active means well fitted curve in either direction with a large enough effect, not every such curve was filed as active; further: on the % scale 0 is the no-effect control and ±100 the full control effect); details: ME-180 AP-1-bla reporter, EGF-induced, beta-lactamase ratio, 5 h; at 7.69 µM (top of the series) unless noted
# Outline: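 AP-1-bla ME-180 cells with beta-lactamase reporter under AP-1 response element, stimulated with EC50 EGF; compounds titrated, 5 hours at 37 degrees Celsius. CCF4 read at 460/530 nm ratio; positive and negative modulators judged by AC50.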
# [3] = target: Cytochrome P450 1A2 (Homo sapiens) (UniProt P05177); test: p450-cyp1a2 (AID 410; calls by dose curve; further: potency means the concentration at half of the fitted maximal effect;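 on activity change, negative = inhibition: -100% = full effect of reference inhibitor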); details: recombinant CYP1A2, luciferin-ME demethylation, luminescence; series mostly up to 57 µM
# Outline: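 Luminescent demethylation readout: Luciferin-ME (100uM, equal to Km) turned over by 20nM CYP1A2 for 60 min at room temperature after NADPH regeneration addition, following 10 min compound preincubation. Normalization used 57 uM furafylline as full inhibition.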
# [4] = NFAT Signaling Pathway (AID 444; active means well fitted curve in either direction with a large enough effect, not every such curve was filed as active;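 further: carbachol stimulus at about its EC50 of 1 µM final; on the % scale 0 is the no-effect control and ±100 the full control effect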); details: Jurkat NFAT-bla M1, carbachol, beta-lactamase ratio, 5 h; at 7.69 µM (top of the series) unless noted
# Outline: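 Jurkat cells with NFAT-driven β-lactamase reporter and co-expressed M1 receptor, stimulated with carbachol (final 1 uM, ~EC50), compound titration, 5 h at 37 °C. CCF4 loaded 1 h at RT; 460/530 nm ratio gave %activity and AC50.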
# [5] = Stat Signaling Pathway (AID 446; active means well fitted curve in either direction with a large enough effect, not every such curve was filed as active;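 further: ME-180 cervical cancer cells given 40 pM IL-6 alongside compound; SIE-controlled beta-lactamase reporter measured as 460/530 nm FRET emission ratio; on the % scale 0 is the no-effect control and ±100 the full control effect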); details: ME-180 (cervical carcinoma) SIE beta-lactamase reporter, IL-6 stimulated, 5 h; at 7.69 µM (top of the series) unless noted
# Outline: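 Compound effects on IL-6-induced STAT reporter activity were measured in ME-180 cells. After overnight culture, cells were co-treated with 40 pM IL-6 for 5 hrs before beta-lactamase substrate loading at room temperature.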
# [6] = target: Glucocorticoid receptor (Homo sapiens) (UniProt P04150); test: GR-GFP Redistribution (AID 450;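 active means compounds whose dose series gives a full or clear partial fitted curve of increased nuclear translocation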; further: potency means the concentration at half of the fitted maximal effect); details: U2OS GR-GFP nuclear translocation, laser cytometry, 2 h
# [7] = target: Glucocorticoid receptor (Homo sapiens) (UniProt P04150); test: GR-EFC Redistribution (AID 451; calls by dose curve; further: potency means the concentration at half of the fitted maximal effect); details: CHO-K1 GR-EFC translocation, beta-gal luminescence, 2 h
# Outline: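 CHO-K1 cells expressing nuclear EA and GR-ED fragments of b-gal; compounds titrated up to 46 uM final, 2 h at 37 C. GR nuclear translocation read as complemented b-gal luminescence after 1 h RT detection.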
# [8] = target: Mitogen-activated protein kinase 10 (Mus musculus) (UniProt Q61831); test: JNK3 AlphaScreen Assay (AID 530; active means well fitted curve in either direction with a large enough effect, not every such curve was filed as active;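 further: kinase came from lysate of stimulated human HepG2 cells; signal reports phosphorylation of biotinylated GST-cJun 1-79 at Ser73 with 10 µM ATP; on the % scale 0 is the no-effect control and ±100 the full control effect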); details: JNK3 lysate, c-Jun phosphorylation; series mostly up to 57.1 µM
# Outline: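 Activity was read by AlphaScreen after JNK3-containing HepG2 lysate (cytokine pre-activated) phosphorylated biotinylated GST-cJun with 10 uM ATP at room temperature. Phospho-Ser73 cJun antibody with Protein-A acceptor beads provided detection.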
# [9] = target: Cytochrome P450 3A4 (Homo sapiens) (UniProt P08684); test: qHTS Assay for Activators of Cytochrome P450 3A4 (AID 885); details: recombinant CYP3A4, Luciferin-PPXE luminescence, 60 min; series mostly up to 57.1 µM; further: nearly all actives have a fitted effect of over 65% in size
# Outline: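 CYP3A4 activity: Luciferin-PPXE O-dealkylation, 25uM substrate, 200mM KPO4, RT throughout. Read-out is luciferase luminescence; higher values reflect activation.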
# [10] = qHTS Assay for Lipid Storage Modulators (AID 1519; calls by dose curve); details: Drosophila S3 cells, BODIPY lipid droplet/cell ratio, laser cytometry, cells loaded with oleic acid; for activity change, negative = inhibition: at 57.5 µM (top of the series)
# Outline: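 Cells seeded at 5,000 per well were treated with compounds over a concentration series and loaded with oleic acid (400 uM, as added). Lipid droplet fluorescence (488 nm excitation, 500-530 nm channel) was read by laser-scanning cytometry and normalized to 20 uM Triacsin C.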
# [11] = target: Dual specificity protein kinase CLK4 (Homo sapiens) (UniProt Q9HAZ1); test: qHTS Assay for Inhibitors of CDC-like Kinase 4 (Kinase-Glo Assay) (AID 1770); details: recombinant Clk4, Kinase-Glo ATP depletion luminescence; series mostly up to 66.7 µM; further: nearly all actives have a fitted effect of over 65% in size; further: potency means the concentration at half of the fitted maximal effect
# Outline: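 Substrate mix (RS peptide 100 uM, ATP 1 uM) dispensed, compound pinned in, then Clk4 added to 25 nM final. Incubated 4.5 h at RT; Kinase-Glo reagent added, luminescence read after 5 min.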
# [12] = target: Dual specificity protein kinase CLK4 (Homo sapiens) (UniProt Q9HAZ1); test: qHTS Assay for Inhibitors of CDC-like Kinase 4 (ADP-Glo Assay) (AID 1771); details: recombinant CLK4, ADP-Glo luminescence; series mostly up to 80 µM; further: nearly all actives have a fitted effect of over 70% in size; further: potency means the concentration at half of the fitted maximal effect
# Outline: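 ADP production was read by ADP-Glo luminescence after residual ATP depletion, following 1 h room-temperature reaction of 25 nM Clk4, 1 uM ATP and 100 uM RS peptide with MgCl2, EGTA, DTT and Triton X-100.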
# [13] = target: Dual specificity protein kinase CLK4 (Homo sapiens) (UniProt Q9HAZ1); test: qHTS Assay for Inhibitors of CDC-like Kinase 4 (ADP-FP Assay) (AID 1795); details: Transcreener ADP fluorescence polarization; series mostly up to 50 µM; further: nearly all actives have a fitted effect of over 60% in size; further: potency means the concentration at half of the fitted maximal effect
# Outline: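 Clk4 6.25 nM; RS peptide 100 uM; ATP 1 uM; 25 mM Tris pH 7.5, 10 mM MgCl2; 1 h reaction. ADP detected via antibody/orange tracer FP displacement; TG003 positive control.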
# [14] = target: Ubiquitin carboxyl-terminal hydrolase 1 (Homo sapiens) (UniProt O94782); test: Inhibitors of USP1/UAF1: Pilot qHTS (AID 504865); details: purified USP1/UAF1, Ub-rhodamine cleavage fluorescence; series mostly up to 54.9 µM;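 further: rhodamine fluorescence freed from ubiquitin-rhodamine substrate followed over time; top concentration of the series differs between compounds; on the % scale 0 is the no-effect control and ±100 the full control effect; nearly all actives have a fitted effect of over 35% in size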
# Outline: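 In 50mM HEPES pH 7.8 containing 0.5mM EDTA, 1mM TCEP, 0.1 mg/ml BSA and 0.01% Tween-20, 1nM USP1/UAF1 is exposed to compound for 15 min, then Ub-Rho (150nM final) is added and fluorescence is read over time.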
# [15] = Primary qHTS for small molecule stabilizers of the endoplasmic reticulum resident proteome: Secreted ER Calcium Modulated Protein (SERCaMP) assay (AID 1508630); details: SH-SY5Y GLuc-SERCaMP (Gaussia luciferase released on ER calcium loss) secretion, thapsigargin, luminescence; series mostly up to 38.4 µM; further: on the % scale 0 is the no-effect control and ±100 the full control effect
# Outline: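 The SH-SY5Y reporter protocol was run at 3 concentrations up to 38.3 uM (primary) or 11 concentrations (follow-up): 16 h compound, 100 nM thapsigargin for 4 h, then extracellular luciferase luminescence.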
# [16] = target: Cytochrome P450 3A4 (Homo sapiens) (UniProt P08684); test: qHTS Assay for Inhibitors and Substrates of Cytochrome P450 3A4 (AID 884); details: recombinant CYP3A4, Luciferin-PPXE luminescence; series mostly up to 57.1 µM; further: potency means the concentration at half of the fitted maximal effect; nearly all actives have a fitted effect of over 50% in size
# Outline: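 Luminescent readout of luciferin produced by CYP3A4 (20 nM) dealkylation of Luciferin-PPXE, 25 uM (its KM). NADPH-driven reaction ran 60 min at RT after 10 min compound preincubation; data scaled to 57 uM ketoconazole as 100% inhibition.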
# [17] = target: 3',5'-cyclic-AMP phosphodiesterase 4B (Homo sapiens) (UniProt Q07343); test: qHTS Assay for Inhibitors of PDE-IV (AID 607; active means well fitted activation curve with a large enough effect in the main read-out, with a control signal flat, not every such curve was filed as active; further: % of control where 0% means no effect); details: HEK293 ACTOne CNG channel cells, membrane potential fluorescence; series mostly up to 22.9 µM
# Outline: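 ACTOne HEK293 cells carry a modified cAMP-gated CNG channel and express endogenous PDE4; plated 1000 cells/well, compounds up to 22.9 uM final. Membrane-potential dye fluorescence (ex 535/em 590) was read; parental cells received 10 uM forskolin + 100 uM RO 20-1724.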
# [18] = measured here: cell count channel max response
# [19] = measured here: lipid channel max response
# Cytochrome P450 3A4 (Homo sapiens), sequence (P08684 whole entry, looked up): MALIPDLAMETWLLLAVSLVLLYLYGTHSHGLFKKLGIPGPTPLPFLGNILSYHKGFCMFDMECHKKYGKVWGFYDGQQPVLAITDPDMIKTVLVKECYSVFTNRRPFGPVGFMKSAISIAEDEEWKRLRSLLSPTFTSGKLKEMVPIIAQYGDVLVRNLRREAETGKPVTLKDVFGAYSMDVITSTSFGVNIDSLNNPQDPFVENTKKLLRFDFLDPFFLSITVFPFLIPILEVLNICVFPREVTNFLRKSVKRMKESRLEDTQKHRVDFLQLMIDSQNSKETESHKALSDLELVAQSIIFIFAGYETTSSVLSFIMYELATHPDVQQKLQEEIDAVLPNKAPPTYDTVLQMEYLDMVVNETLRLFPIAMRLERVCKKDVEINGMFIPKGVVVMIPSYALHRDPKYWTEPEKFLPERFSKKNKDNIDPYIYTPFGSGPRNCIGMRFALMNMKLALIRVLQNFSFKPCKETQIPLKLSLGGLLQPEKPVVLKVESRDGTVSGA
# Dual specificity protein kinase CLK4 (Homo sapiens), sequence (Q9HAZ1 whole entry, looked up): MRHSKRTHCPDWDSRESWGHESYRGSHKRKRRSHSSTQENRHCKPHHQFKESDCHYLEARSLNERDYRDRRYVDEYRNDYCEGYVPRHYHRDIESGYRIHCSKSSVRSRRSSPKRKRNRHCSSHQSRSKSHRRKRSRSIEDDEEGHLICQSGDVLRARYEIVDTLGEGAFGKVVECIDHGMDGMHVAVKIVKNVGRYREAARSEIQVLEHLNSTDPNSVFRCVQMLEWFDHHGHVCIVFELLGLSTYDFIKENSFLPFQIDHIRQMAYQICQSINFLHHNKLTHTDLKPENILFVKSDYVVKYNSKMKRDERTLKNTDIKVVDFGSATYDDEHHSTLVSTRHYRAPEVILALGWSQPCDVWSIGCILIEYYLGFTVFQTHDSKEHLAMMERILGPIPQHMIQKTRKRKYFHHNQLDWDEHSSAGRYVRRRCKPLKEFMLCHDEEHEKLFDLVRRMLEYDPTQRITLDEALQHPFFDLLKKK
# Cytochrome P450 1A2 (Homo sapiens), sequence (P05177 whole entry, looked up): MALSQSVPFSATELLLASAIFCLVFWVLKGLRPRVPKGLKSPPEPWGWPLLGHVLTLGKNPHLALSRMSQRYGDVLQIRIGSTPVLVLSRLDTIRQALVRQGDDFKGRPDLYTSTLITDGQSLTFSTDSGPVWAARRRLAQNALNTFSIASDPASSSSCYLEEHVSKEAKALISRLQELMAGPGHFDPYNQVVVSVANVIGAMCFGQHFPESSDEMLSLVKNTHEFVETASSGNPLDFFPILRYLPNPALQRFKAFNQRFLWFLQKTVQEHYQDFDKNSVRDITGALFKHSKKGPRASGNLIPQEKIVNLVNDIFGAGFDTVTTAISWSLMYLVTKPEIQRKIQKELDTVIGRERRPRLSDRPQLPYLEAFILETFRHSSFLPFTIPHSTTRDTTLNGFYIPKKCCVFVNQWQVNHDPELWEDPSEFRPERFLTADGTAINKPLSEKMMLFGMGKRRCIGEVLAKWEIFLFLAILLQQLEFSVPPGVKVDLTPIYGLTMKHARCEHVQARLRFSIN
# Ubiquitin carboxyl-terminal hydrolase 1 (Homo sapiens), sequence (O94782 whole entry, looked up): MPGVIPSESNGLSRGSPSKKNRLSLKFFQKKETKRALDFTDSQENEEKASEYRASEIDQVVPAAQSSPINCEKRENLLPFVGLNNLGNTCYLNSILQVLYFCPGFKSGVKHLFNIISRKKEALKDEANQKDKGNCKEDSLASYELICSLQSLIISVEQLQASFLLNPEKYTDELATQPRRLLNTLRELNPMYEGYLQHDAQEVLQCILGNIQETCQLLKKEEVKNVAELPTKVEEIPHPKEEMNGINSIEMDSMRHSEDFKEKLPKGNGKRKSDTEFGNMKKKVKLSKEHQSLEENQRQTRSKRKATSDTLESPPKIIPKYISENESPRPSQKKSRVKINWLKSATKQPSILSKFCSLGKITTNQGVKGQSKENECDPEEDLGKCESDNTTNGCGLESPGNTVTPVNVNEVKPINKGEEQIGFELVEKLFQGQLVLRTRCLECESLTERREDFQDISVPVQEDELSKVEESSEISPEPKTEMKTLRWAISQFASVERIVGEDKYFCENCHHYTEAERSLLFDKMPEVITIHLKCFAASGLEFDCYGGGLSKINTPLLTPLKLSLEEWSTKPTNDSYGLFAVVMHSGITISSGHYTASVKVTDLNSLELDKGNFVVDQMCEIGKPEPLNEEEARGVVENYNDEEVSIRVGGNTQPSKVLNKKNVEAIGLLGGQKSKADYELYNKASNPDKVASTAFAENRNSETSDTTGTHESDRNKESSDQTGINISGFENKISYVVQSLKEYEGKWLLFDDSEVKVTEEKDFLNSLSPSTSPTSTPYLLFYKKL
# Glucocorticoid receptor (Homo sapiens), sequence (P04150 whole entry, looked up, the tested form may be a part): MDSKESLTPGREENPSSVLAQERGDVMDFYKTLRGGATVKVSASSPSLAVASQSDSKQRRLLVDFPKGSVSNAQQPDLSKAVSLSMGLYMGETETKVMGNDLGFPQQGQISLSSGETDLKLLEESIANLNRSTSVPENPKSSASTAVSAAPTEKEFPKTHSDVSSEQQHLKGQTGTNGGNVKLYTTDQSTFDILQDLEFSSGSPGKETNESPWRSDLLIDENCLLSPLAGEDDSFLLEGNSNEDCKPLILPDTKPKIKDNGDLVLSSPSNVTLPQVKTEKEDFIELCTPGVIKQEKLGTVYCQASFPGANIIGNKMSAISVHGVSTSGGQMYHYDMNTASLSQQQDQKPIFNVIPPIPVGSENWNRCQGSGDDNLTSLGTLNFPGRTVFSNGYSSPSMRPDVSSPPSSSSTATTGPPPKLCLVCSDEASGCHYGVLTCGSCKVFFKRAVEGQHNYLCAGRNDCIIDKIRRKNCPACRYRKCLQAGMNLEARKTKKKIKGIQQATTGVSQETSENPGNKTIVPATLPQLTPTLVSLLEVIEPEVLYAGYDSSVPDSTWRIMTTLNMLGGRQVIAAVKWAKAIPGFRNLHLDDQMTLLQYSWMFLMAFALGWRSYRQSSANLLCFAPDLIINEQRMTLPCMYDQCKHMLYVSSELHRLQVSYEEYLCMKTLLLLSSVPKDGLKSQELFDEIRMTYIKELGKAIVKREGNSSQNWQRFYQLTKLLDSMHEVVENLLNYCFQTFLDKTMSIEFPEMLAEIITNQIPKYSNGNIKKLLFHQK
# Lysosomal acid glucosylceramidase (Homo sapiens), sequence (P04062 whole entry, looked up): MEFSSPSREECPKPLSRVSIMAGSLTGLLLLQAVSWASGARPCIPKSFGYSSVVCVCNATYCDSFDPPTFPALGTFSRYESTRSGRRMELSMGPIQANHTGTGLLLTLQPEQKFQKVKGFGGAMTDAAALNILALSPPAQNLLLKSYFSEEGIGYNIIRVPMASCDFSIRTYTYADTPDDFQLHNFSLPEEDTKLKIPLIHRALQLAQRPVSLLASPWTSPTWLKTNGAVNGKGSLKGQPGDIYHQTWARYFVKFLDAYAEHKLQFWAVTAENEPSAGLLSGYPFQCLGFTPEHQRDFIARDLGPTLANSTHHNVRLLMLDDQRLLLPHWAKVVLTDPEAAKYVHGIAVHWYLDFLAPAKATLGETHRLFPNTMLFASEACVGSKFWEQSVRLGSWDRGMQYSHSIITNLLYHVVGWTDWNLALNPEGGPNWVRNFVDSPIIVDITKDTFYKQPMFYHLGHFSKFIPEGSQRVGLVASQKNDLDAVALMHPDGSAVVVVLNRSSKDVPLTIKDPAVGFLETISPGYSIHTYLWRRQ
# 3',5'-cyclic-AMP phosphodiesterase 4B (Homo sapiens), sequence (Q07343 whole entry, looked up): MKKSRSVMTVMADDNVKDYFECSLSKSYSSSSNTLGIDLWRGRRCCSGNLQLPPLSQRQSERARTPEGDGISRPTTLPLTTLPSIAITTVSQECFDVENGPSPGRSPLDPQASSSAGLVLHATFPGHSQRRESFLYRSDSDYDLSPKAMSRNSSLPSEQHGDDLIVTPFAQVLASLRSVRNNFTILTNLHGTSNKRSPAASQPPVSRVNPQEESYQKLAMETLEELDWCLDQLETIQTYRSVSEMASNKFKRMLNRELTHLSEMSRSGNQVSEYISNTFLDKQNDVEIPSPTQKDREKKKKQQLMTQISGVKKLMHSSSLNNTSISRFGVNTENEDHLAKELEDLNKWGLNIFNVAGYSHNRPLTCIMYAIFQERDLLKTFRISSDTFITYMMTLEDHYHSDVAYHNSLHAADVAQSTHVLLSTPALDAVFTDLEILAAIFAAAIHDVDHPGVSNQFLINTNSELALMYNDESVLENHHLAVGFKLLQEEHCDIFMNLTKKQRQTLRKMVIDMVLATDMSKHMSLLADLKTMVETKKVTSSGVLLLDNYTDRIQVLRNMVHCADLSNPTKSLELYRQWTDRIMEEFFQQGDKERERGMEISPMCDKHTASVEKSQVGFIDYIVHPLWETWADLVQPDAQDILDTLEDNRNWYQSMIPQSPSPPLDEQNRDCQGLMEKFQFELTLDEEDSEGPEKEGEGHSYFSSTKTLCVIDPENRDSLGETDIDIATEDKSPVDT
Compound,Potency [1],"activity change, negative = inhibition [2]",Potency [3],"activity change, negative = inhibition [4]","activity, negative = inhibition [5]",Potency [6],Potency [7],outcome [8],Potency [9],"activity change, negative = inhibition [10]","max response [10, 18] [%]","max response [10, 19] [%]",Potency [11],Potency [12],Potency [13],Potency [14],Potency [15],Potency [16],Potency [17]
O=c1cnc2cncnc2n1Cc1ccccc1,> 11.4 µM (inactive),-12.8% (inactive),25.1 µM (active),-13.5% (inactive),-12.1% (inactive),> 9.22 µM (inactive),> 46 µM (inactive),inactive,inactive,0.677% (inactive),15,14,inactive,inactive,inactive,inactive,inactive,–,–
COc1ccc(-n2c(=O)c(-c3cccs3)nc3cnc(OC)nc32)cc1,> 11.4 µM (inactive),-22.9% (inactive),5.01 µM (active),-2.37% (inactive),-2.82% (inactive),> 9.22 µM (inactive),> 46 µM (inactive),inactive,inactive,3.59% (inactive),12.4,13.8,inactive,inactive,inactive,inactive,inactive,7.94 µM (active),–
Cc1noc(C)c1-c1cncnc1N(C)Cc1ccco1,> 11.4 µM (inactive),1.41% (inactive),inactive,-7.22% (inactive),-0.77% (inactive),> 46 µM (inactive),> 46 µM (inactive),inactive,inactive,4.24% (inactive),11.5,13.2,inactive,inactive,inactive,–,inactive,3.16 µM (active),inactive
Cc1noc(C)c1-c1cc(N(C)Cc2ccco2)ncn1,> 11.4 µM (inactive),1.26% (inactive),3.16 µM (active),-16% (inactive),6.33% (inactive),> 46 µM (inactive),> 46 µM (inactive),inactive,–,2.86% (inactive),13.8,17.9,inactive,inactive,inactive,inactive,inactive,–,inactive
CN(C)C(=O)c1ccc(-c2ccc3ncnc(N(C)C)c3c2)cc1,> 11.4 µM (inactive),-20.2% (inactive),20 µM (active),9.63% (inactive),-6.55% (inactive),> 46 µM (inactive),> 46 µM (inactive),inactive,inactive,4.12% (inactive),19.1,22.2,25.1 µM (active),28.2 µM (active),inactive,inactive,inactive,–,inactive
Cn1cc(-c2nc3cnc(N4CCOCC4)nc3n(C3CC3)c2=O)c2ccccc21,> 11.4 µM (inactive),-18.1% (inactive),3.16 µM (active),-15.3% (inactive),11.5% (inactive),> 9.22 µM (inactive),> 46 µM (inactive),inactive,inactive,8.36% (inactive),17.1,23.9,inactive,inactive,inactive,inactive,inactive,–,inactive
CS(=O)(=O)Nc1cccc(-c2ccc3ncnc(N4CCNCC4)c3c2)c1,> 11.4 µM (inactive),-1.37% (inactive),12.6 µM (active),23.1% (inactive),-16.8% (inactive),> 46 µM (inactive),> 46 µM (inactive),inactive,inactive,5.65% (inactive),18.2,22.6,6.31 µM (active),15.8 µM (active),5.01 µM (active),inactive,inactive,–,inactive
COCCn1c(=O)cnc2cnc(Oc3ccccc3)nc21,> 11.4 µM (inactive),-14.7% (inactive),15.8 µM (active),-0.802% (inactive),-13.1% (inactive),> 9.22 µM (inactive),> 46 µM (inactive),inactive,inactive,3.04% (inactive),12,12.6,inactive,inactive,inactive,inactive,inactive,–,inactive
O=c1c(CCc2ccccc2)nc2cncnc2n1Cc1ccc(F)cc1,> 11.4 µM (inactive),-7.12% (inactive),10 µM (active),-3.47% (inactive),-6.1% (inactive),> 9.22 µM (inactive),> 46 µM (inactive),–,inactive,5.86% (inactive),18.7,23.1,inactive,inactive,inactive,inactive,inactive,3.16 µM (active),–
Cc1cnc(CNc2ncnc3ccc(-c4ccoc4)cc23)cn1,> 11.4 µM (inactive),-14.2% (inactive),12.6 µM (active),-6.73% (inactive),-13.1% (inactive),> 46 µM (inactive),> 46 µM (inactive),inactive,inactive,0.59% (inactive),20.6,16.4,0.251 µM (active),0.224 µM (active),0.224 µM (active),inactive,inactive,–,inactive
